# Where “and” joins values, the source holds several entries; their conditions need not be identical. Equal values may be shown once. A structure can be active in one record and inactive in another. Calls of active or inactive are those of the source. How the source made its calls: active means hit-call score of the fitted dose curve at least 0.9, where 1 is the maximum; inactive means score below 0.9.
# Read-out: KRT18 (gene 3875)
# Test: BSK_BE3C_Keratin818: BioMAP Diversity Plus: BE3C Assay for Keratin 818 Biomarker Activity (AID 2284282)
# Details: primary human bronchial epithelial cells
# Description: BSK_BE3C is a cell-based, multiplexed-readout assay that uses bronchial epithelial cell, a human lung primary cell, with measurements taken at 24 hours after chemical dosing in a 96-well plate.BSK_BE3C_Keratin818 is an assay component measured in the BSK_BE3C assay. It measures Keratin 8/18 antibody related to regulation of gene expression using ELISA technology.Data from the assay component BSK_BE3C_Keratin818 was analyzed at the endpoint, BSK_BE3C_Keratin818, in the positive analysis fitting direction relative to DMSO as the negative control and baseline of activity. Using a type of binding reporter, gain or loss-of-signal activity can be used to understand protein changes. To generalize the intended target to other relatable targets, this assay endpoint is annotated to the 'cell adhesion molecules' intended target family, where the subfamily is 'keratin'.
# The levels of cell surface (or secreted, indicated by the prefix "s") biomarker endpoints were measured by ELISA. Overt cytotoxicity to cells in confluent adherent cultures (all systems other than the BT system) was assessed by measuring total protein levels using sulforhodamine B (SRB) staining in parallel cultures at the time of biomarker measurements, indicated as SRB endpoints. For proliferation assays for adherent cell types, individual cell types are cultured at sub-confluence and relative cell numbers quantified by SRB staining at time points optimized for each system (48 h: 3C and CASM3C systems; 72 h: BT and HDF3CGF systems; 96 h: SAg system). SRB was performed by staining cells with 0.1% SRB after fixation with 10% TCA and reading wells at 560 nm.Viability and proliferation of PBMC (T cells) was quantified by Alamar Blue reduction for the SAg and BT systems. For PBMC viability (referred to as PBMC Cytotoxicity within the assay endpoint names), cells were plated (75,000/well in a 96-well plate) and then chemical samples added for 1 h before addition of activators, SEB and TSST-1 (20 ng/mL final concentration each). Cells were incubated for 90 h. Then, Alamar Blue (20 uL/well) (Invitrogen, Cat DAL1100) was added for 6 h, and the plates were read with a fluorescence microplate reader at 546/580 nm (excitation/emission). For PBMC proliferation, cells were plated and activated as above but incubated for only 16 h prior to addition of Alamar Blue. Plates were read after 6 h.
SMILES,outcome,AC50
C=CC(=O)OCCC(F)(F)C(F)(F)C(F)(F)C(F)(F)F,inactive,
O=C(O)C(F)(F)C(F)(F)C(F)(F)OC(F)(C(F)(F)F)C(F)(F)F,inactive,
NC(=O)C(F)(F)C(F)(F)C(F)(F)C(F)(F)C(F)(F)C(F)(F)C(F)(F)F,inactive,
NCC(F)(F)C(F)(F)C(F)(F)C(F)(F)C(F)(F)C(F)(F)C(F)(F)C(F)(F)F,inactive,
O=C(Cl)C(F)(F)C(F)(F)C(F)(F)C(F)(F)C(F)(F)C(F)(F)C(F)(F)F,inactive,
OC(O)C(F)(F)C(F)(F)F,inactive,
NC(=O)C(F)(F)C(F)(F)C(F)(F)C(F)F,inactive,
CCOC(=O)CC(=O)C(F)(F)C(F)(F)F,inactive,
O=C(Cl)C(F)(F)C(F)(F)C(F)(F)C(F)(F)C(F)(F)C(F)(F)F,inactive,
O=S(=O)(O)CCC(F)(F)C(F)(F)C(F)(F)C(F)(F)C(F)(F)C(F)(F)C(F)(F)C(F)(F)F,inactive,
OCCCC(F)(F)C(F)(F)C(F)(F)C(F)(F)C(F)(F)C(F)(F)C(F)(F)C(F)(F)F,,39.6 µM (active) and 42.8 µM (active)
O=S(=O)(Cl)C(F)(F)C(F)(F)C(F)(F)C(F)(F)C(F)(F)C(F)(F)C(F)(F)C(F)(F)F,inactive,46.7 µM (active)
OCC(O)CC(F)(F)C(F)(F)C(F)(F)C(F)(F)F (stereo not given),inactive,
O=S(=O)(O)CCC(F)(F)C(F)(F)C(F)(F)C(F)(F)F,inactive,
O=C(O)C(F)(F)OC(F)(F)C(F)(F)OC(F)(F)C(F)(F)OC(F)(F)F,inactive,
OCCCCC(F)(F)C(F)(F)C(F)(F)C(F)(F)F,inactive,
O=C(O)C(F)(F)C(F)(F)C(F)(F)C(=O)O,inactive,
C=CC(=O)OCC(F)(F)C(F)(F)C(F)(F)C(F)(F)C(F)(F)C(F)(F)C(F)(F)C(F)F,inactive,
O=S(=O)(OCC(F)(F)F)C(F)(F)C(F)(F)C(F)(F)C(F)(F)F,inactive,
CCN(CCO)S(=O)(=O)C(F)(F)C(F)(F)C(F)(F)C(F)(F)C(F)(F)C(F)(F)C(F)(F)C(F)(F)F,inactive,

SMILES,outcome,AC50
O=C(O)C(F)(F)C(F)(F)C(F)(F)OC(F)(F)F,inactive,
OCC(F)(F)C(F)(F)C(F)(F)C(F)(F)C(F)(F)C(F)(F)C(F)(F)C(F)(F)CO,inactive,
NCC(F)(F)C(F)(F)C(F)(F)C(F)(F)C(F)(F)C(F)(F)F,inactive,
O=C(O)CCC(F)(F)C(F)(F)C(F)(F)C(F)(F)C(F)(F)C(F)(F)C(F)(F)F,inactive,
FC(F)(F)C(F)(F)C(F)(F)C(F)(F)C(F)(F)C(F)(F)CC[Si](Cl)(Cl)Cl,inactive,
C=C(C)C(=O)OCC(F)(F)C(F)(F)C(F)(F)C(F)F,inactive,
NS(=O)(=O)C(F)(F)C(F)(F)C(F)(F)C(F)(F)C(F)(F)C(F)(F)F,inactive,
C[Si](Cl)(Cl)CCC(F)(F)C(F)(F)C(F)(F)C(F)(F)C(F)(F)C(F)(F)F,inactive,
OCC(O)CC(F)(F)C(F)(F)C(F)(F)C(F)(F)C(F)(F)C(F)(F)C(F)(F)C(F)(F)F (stereo not given),inactive,
CCN=C1C=CC(=C(c2ccc(N(CC)CC)cc2)c2ccc(N(CC)CC)cc2)c2ccccc21,,1.61 µM (active) and 1.51 µM (active)
OCC(F)(F)C(F)(F)C(F)(F)CO,inactive,
C=CC(=O)OCC(F)(F)C(F)(F)C(F)(F)COC(=O)C=C,inactive,
NC(O)(C(F)(F)F)C(F)(F)F,inactive,
CO[Si](C)(CCC(F)(F)C(F)(F)C(F)(F)C(F)(F)C(F)(F)C(F)(F)F)OC,inactive,
FC(F)(F)C(F)(F)C(F)(F)C(F)(F)C(F)(F)C(F)(F)C(F)(F)CCI,inactive,
NC(=O)C(F)(F)C(F)(F)C(F)(F)F,inactive,
CN(C(=O)C(F)(F)C(F)(F)C(F)(F)F)[Si](C)(C)C,inactive,
OCC(F)(F)C(F)(F)C(F)(F)C(F)(F)C(F)(F)C(F)(F)CO,inactive,
O=C(O)CCC(F)(F)C(F)(F)C(F)(F)F,inactive,
